# Assay results taken from PubChem BioAssay (EPA / NIEHS).
# Several values for one entry are separate records, joined by “and”; a condition that tells them apart may be missing. Equal entries are not always repeated. Records with an inconclusive call do not appear. Activity calls are given as the source filed them. How the source made its calls: active means hit-call score of the fitted dose curve at least 0.9, where 1 is the maximum; inconclusive means response in the unintended direction; inactive means score below 0.9.
# Read-out: Cytochrome P450 3A4 (Homo sapiens) (UniProt P08684)
# Assay: CLD_CYP3A4_48hr: CellzDirect (CLD) Gene Expression Assay for xenobiotic metabolism (CYP3A4) at 48 hours (AID 2283698)
# Description: CLD_48hr is a cell-based, multiplexed-readout assay that uses hepatocyte, a human liver primary cell, with measurements taken at 48 hours after chemical dosing in a 96-well plate.CLD_CYP3A4_48hr is one of 16 assay component(s) measured or calculated from the CLD_48hr assay. It is designed to make measurements of mRNA induction, a form of inducible reporter, as detected with chemiluminescence signals by Quantitative Nuclease Protection Assay (qNPA) technology.Data from the assay component CLD_CYP3A4_48hr was analyzed at the endpoint, CLD_CYP3A4_48hr, in the positive analysis fitting direction relative to DMSO as the negative control and baseline of activity. Using a type of inducible reporter, gain-of-signal activity can be used to understand changes in the reporter gene as they relate to the gene CYP3A4. Furthermore, this assay endpoint can be referred to as a primary readout. To generalize the intended target to other relatable targets, this assay endpoint is annotated to the cyp intended target family, where subfamily is xenobiotic metabolism.
# Human hepatocyte cultures were treated daily for two consecutive days with fresh dosing solutions containing appropriate concentrations of the 320 ToxCast chemicals (chemical identities were blinded to CellzDirect and other ToxCast collaborators), vehicle control (0.2% DMSO), and positive control inducers as summarized in Table 1. Due to the large number of treatment groups and chemicals examined, the ToxCast chemicals were divided into two groups (spanning two independent cultures of hepatocytes from separate donor preparations (Hu778: ToxCast plates 1 and 2; Hu776: ToxCast plates 3 and 4). Each preparation of human hepatocyte cultures was treated with respective vehicle control, medium only control, set of six positive controls/reference chemicals for the five hepatic receptor pathways, and a subset of eight of the ToxCast chemicals (indoxacarb, pyrithiobac-sodium, norflurazon, cyhalofop-butyl, methomyl, thiram, acetochlor, and propiconazole). These replicate data, coupled with internal replicates designed within the blinded ToxCast chemical library, provided additional data to evaluate interindividual differences between hepatocyte preparations and their potential impact on chemical profiles.Cell morphology and integrity were evaluated using phase-contrast microscopy as an indicator of hepatocyte cell health (Tyson & Green, 1987). Cultures for each treatment group (i.e., media, vehicle [0.2% DMSO], positive control inducers [multiple concentrations], and the ToxCast chemicals [multiple concentrations]) were observed and cell morphology was assessed relative to vehicle control cultures at each harvest time point (0, 6, 24, or 48 h). […] Images were evaluated at the conclusion of the study to assess changes in cell integrity and account for the effects of chemical exposure on uncharacteristic changes in concentration-dependent gene expression profiles. The results from these determinations of apparent cytotoxicity were annotated (yes/no) alongside the corresponding qNPA data for reference.At the conclusion of each treatment period, hepatocyte cultures (96-well) were washed with 1 volume of HBSS, lysed by addition of 25 ul ArrayPlate lysis buffer (HTG, Tucson, AZ), and 70 ul/well of Denaturation Oil, denatured by incubation at 95C for 10 min, and frozen at approximately -70C until analysis by nuclease protection assay (qNPA) (Roberts et al., 2007). For qNPA analysis, cell lysates were thawed at 50C for approximately 30 min, qNPA probes were added, and samples were incubated at 95C for 10 min to begin the detection process by denaturing the target RNA, dissociating the duplexes and secondary structure hybridization. At the conclusion of the hybridization period, S1 nuclease reagent was added to each sample to digest all nonprotected nucleotides at 50C for 60-90 min. […]
# Chain of Cytochrome P450 3A4 (Homo sapiens) (P08684 whole entry, looked up): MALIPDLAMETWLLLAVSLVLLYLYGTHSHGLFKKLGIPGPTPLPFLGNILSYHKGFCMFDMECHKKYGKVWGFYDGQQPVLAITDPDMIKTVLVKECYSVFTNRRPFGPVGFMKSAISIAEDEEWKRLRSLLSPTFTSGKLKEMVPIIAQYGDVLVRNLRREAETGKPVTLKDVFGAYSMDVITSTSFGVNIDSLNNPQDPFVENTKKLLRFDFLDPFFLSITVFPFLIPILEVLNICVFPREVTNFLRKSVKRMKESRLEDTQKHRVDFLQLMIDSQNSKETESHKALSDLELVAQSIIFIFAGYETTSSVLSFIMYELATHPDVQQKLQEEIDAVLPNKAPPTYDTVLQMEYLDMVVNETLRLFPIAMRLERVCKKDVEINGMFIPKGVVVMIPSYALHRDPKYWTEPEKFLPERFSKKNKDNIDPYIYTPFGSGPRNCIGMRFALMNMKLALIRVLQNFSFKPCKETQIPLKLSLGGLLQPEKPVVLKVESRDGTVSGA
SMILES,AC50,outcome
COc1cnc(OC)n2nc(NS(=O)(=O)c3c(OCC(F)F)cccc3C(F)(F)F)nc12,20 µM (active),–
N#CC(CCc1ccc(Cl)cc1)(Cn1cncn1)c1ccccc1 (stereo not drawn),0.736 µM (active),–
CCOP(=S)(OCC)SCn1c(=O)oc2cc(Cl)ccc21,4.1 µM (active),–
Cc1c(F)c(F)c(COC(=O)C2C(/C=C(\Cl)C(F)(F)F)C2(C)C)c(F)c1F (stereo not drawn),20 µM (active),–
OC(c1ccc(Cl)cc1)(c1cncnc1)c1ccccc1Cl (stereo not drawn),0.443 µM (active),–
CCNc1nc(Cl)nc(NCC)n1,–,inactive
Oc1ccccc1-c1ccccc1,–,inactive
COP(=S)(OC)Oc1nc(Cl)c(Cl)cc1Cl,–,inactive
CCc1nn(C)c(C(=O)NCc2ccc(C(C)(C)C)cc2)c1Cl,20 µM (active),–
COc1nc(NC(C)C)nc(NC(C)C)n1,6.77 µM (active),–
COc1nc(C)nc(NC(=O)NS(=O)(=O)c2ccccc2Cl)n1,–,inactive
CCOC(=O)CC(SP(=S)(OC)OC)C(=O)OCC (stereo not drawn),–,inactive
CC1COC(Cn2cncn2)(c2ccc(Oc3ccc(Cl)cc3)cc2Cl)O1 (stereo not drawn),–,inactive
CC(C)(C)c1ccc(CSc2cnn(C(C)(C)C)c(=O)c2Cl)cc1,–,inactive
CCNc1nc(Cl)nc(NC(C)C)n1,14.2 µM (active),–
CC(C)Oc1cc(-n2nc(C(C)(C)C)oc2=O)c(Cl)cc1Cl,1.9 µM (active),–
CCCCOC(=O)c1ccccc1C(=O)OCCCC,–,inactive
CC(C)C1(C)N=C(c2nc3ccccc3cc2C(=O)O)NC1=O (stereo not drawn),–,inactive
COP(N)(=O)SC (stereo not drawn),–,inactive

SMILES,AC50,outcome
Fc1ccc(Oc2ccnc3cc(Cl)cc(Cl)c23)cc1,–,inactive
CCCCNC(=O)OCC#CI,–,inactive
COC(=O)C(C)Oc1ccc(Oc2ccc(Cl)cc2Cl)cc1 (stereo not drawn),–,inactive
CC(Oc1ccc(Cl)cc1Cl)C(=O)O (stereo not drawn),–,inactive
Cc1cc(Cl)ccc1OCC(=O)O,–,inactive
CON(C)C(=O)Nc1ccc(Cl)c(Cl)c1,–,inactive
CC1=C(C(=O)Nc2ccccc2)SCCO1,–,inactive
CCCC1COC(Cn2cncn2)(c2ccc(Cl)cc2Cl)O1 (stereo not drawn),2.06 µM (active),–
CNC(=O)ON=CC(C)(C)SC,–,inactive
COC(=O)C=C(C)OP(=O)(OC)OC,–,inactive
COc1nc(C)nc(NC(=O)NS(=O)(=O)c2ccccc2CCC(F)(F)F)n1,20 µM (active) and 4.16 µM (active) and 3.34 µM (active),–
O=C(O)c1nc(Cl)ccc1Cl,–,inactive
CCCN(CCC)c1c([N+](=O)[O-])cc(S(N)(=O)=O)cc1[N+](=O)[O-],10 µM (active),–
CCOC(=O)C(Cl)Cc1cc(-n2nc(C)n(C(F)F)c2=O)c(F)cc1Cl (stereo not drawn),4.77 µM (active),–
CCCCC(CC)COC(=O)c1ccccc1C(=O)OCC(CC)CCCC (stereo not drawn),–,inactive
N#Cc1nn(-c2c(Cl)cc(C(F)(F)F)cc2Cl)c(N)c1S(=O)C(F)(F)F (stereo not drawn),1.1 µM (active),–
COC(=O)c1ccccc1C(=O)OC,–,inactive
CCOc1cc(Oc2ccc(C(F)(F)F)cc2Cl)ccc1[N+](=O)[O-],5.16 µM (active),–
C#CCOS(=O)OC1CCCCC1Oc1ccc(C(C)(C)C)cc1 (stereo not drawn),3.74 µM (active),–
